The record followed here is the supplement of paper PMC9262897, “Low-cost anti-mycobacterial drug discovery using engineered E. coli” (Nature Communications, 2022).

Structures can show the parent of a compound that is named as a salt. ± gives the standard deviation of the averaged measurements.

Common to all, as to test: growth (OD600 after 10 h); higher = more growth (less inhibition)
For assay [1], the system named is E. coli TESEC Alr+ wild-type control. Particulars: compound 0.1 mM; raw OD600 reference: median of DMSO wells 0.241, cell-free background 0.041. The method, then:
(§1)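 TESEC Mtb Alr E. coli, or the Alr+ wild-type control, in 384-well plates with Prestwick library compounds at 0.1 mM and 1% DMSO, across arabinose induction levels of 1E3 to 1E7 nM. Growth is read as OD600 after 10 h at 37 °C in triplicate biological replicates.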

The subject of assay [2] is E. coli TESEC Mtb Alr. The conditions noted are these: compound 0.1 mM. The method, then: as §1
In a further assay the test system is E. coli TESEC Mtb Asd. The conditions noted are these: compound 0.1 mM. As for the experimental part:
(§2)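 TESEC E. coli strains in which the native enzyme is deleted and replaced by arabinose-inducible Mtb Asd, DapB, CysH or TrpD, each grown in its selective medium. Strains were screened against the Prestwick library at 0.1 mM and 1% DMSO in 384-well format at low and high arabinose induction. Growth is read as OD600 after 10 h in triplicate.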

For assay [3], the system named is E. coli TESEC Mtb Alr. Particulars: compound 0.1 mM. The method, then:
(§3)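 TESEC Mtb Alr E. coli (ΔaraC ΔtolC ΔentC Δalr ΔdadX, arabinose-inducible Mtb Alr) or the Alr+ wild-type control strain, grown in defined M9-fructose medium without D-alanine in 96-well plates with Prestwick library compounds at 0.1 mM and 1% DMSO. Low Alr induction is 0.1 µM arabinose and high induction is 10 mM arabinose.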
The source holds these as a separate data set.

Assay [4] relates to E. coli TESEC Alr+ wild-type control. Particulars: compound 0.1 mM; raw OD600 reference: median of DMSO wells 0.49, cell-free background 0.052. The method, then:
as §3

A further assay deals with E. coli TESEC Mtb DapB. Particulars: compound 0.1 mM. As for the experimental part: as §2
[5] abbreviates: arabinose 1000 nM, raw OD600 reference: median of DMSO wells 0.294, cell-free background 0.041.
Where [6] appears, read: arabinose 10000 nM, raw OD600 reference: median of DMSO wells 0.264, cell-free background 0.041.
[7] abbreviates: arabinose 100000 nM, raw OD600 reference: median of DMSO wells 0.201, cell-free background 0.041.
Where [8] appears, read: arabinose 1000000 nM, raw OD600 reference: median of DMSO wells 0.193, cell-free background 0.041.
Setting [9] is: arabinose 10000000 nM, raw OD600 reference: median of DMSO wells 0.146, cell-free background 0.041.
Setting [10] is: arabinose induction (level): High, raw OD600 reference: median of DMSO wells 0.331, cell-free background 0.041.
Where [11] appears, read: arabinose induction (level): Low, raw OD600 reference: median of DMSO wells 0.417, cell-free background 0.041.
[12] abbreviates: arabinose 100 nM, raw OD600 reference: median of DMSO wells 0.413, cell-free background 0.052.
The mark [13] stands for this setting: arabinose 10000000 nM, raw OD600 reference: median of DMSO wells […], cell-free background 0.052.
The mark [14] stands for this setting: arabinose induction (level): High, raw OD600 reference: median of DMSO wells […], cell-free background 0.041.
Where [15] appears, read: arabinose induction (level): Low, raw OD600 reference: median of DMSO wells 0.227, cell-free background 0.041.

With `CC(C)CC(N(C)C)C1(c2ccc(Cl)cc2)CCC1` (stereo not given) [Sibutramine HCl], the growth in assay [1] was found to be 0.198 ± 0.0063; in the assay on E. coli TESEC Mtb Alr [2] (setting [5]) it was 0.264 ± 0.0096; in the assay with E. coli TESEC Mtb Alr [2] (setting [6]), 0.269 ± 0.0079; in the assay with E. coli TESEC Mtb Alr [2] (setting [7]), 0.193 ± 0.032; with E. coli TESEC Mtb Alr [2] (setting [8]), 0.131 ± 0.0058; in the assay on E. coli TESEC Mtb Alr [2] (setting [9]), 0.137 ± 0.0051. Also, the growth amounted to 0.213 ± 0.043 in the assay on E. coli TESEC Mtb Asd (setting [10]), 0.37 ± 0.098 with E. coli TESEC Mtb Asd (setting [11]), 0.414 ± 0.0078 in the assay on E. coli TESEC Mtb Alr [3] (setting [12]) and 0.35 ± 0.014 in the assay on E. coli TESEC Mtb Alr [3] (setting [13]).

Take `CC(Cc1ccc(O)cc1)NCC(O)c1cc(O)cc(O)c1` (stereo not given) [Fenoterol hydrobromide]: the growth is 0.241 ± 0.0046 in assay [1]; 0.283 ± 0.02 in the assay with E. coli TESEC Mtb Alr [2] (setting [5]); 0.266 ± 0.0076 in the assay with E. coli TESEC Mtb Alr [2] (setting [6]); 0.184 ± 0.0055 in the assay with E. coli TESEC Mtb Alr [2] (setting [7]); 0.19 ± 0.0033 with E. coli TESEC Mtb Alr [2] (setting [8]); 0.143 ± 0.0091 with E. coli TESEC Mtb Alr [2] (setting [9]). For the same molecule, the growth in the assay with E. coli TESEC Mtb Asd (setting [10]) came out at 0.298 ± 0.046; in the assay on E. coli TESEC Mtb Asd (setting [11]) it was 0.419 ± 0.025; in assay [4], 0.575 ± 0.046; in the assay on E. coli TESEC Mtb Alr [3] (setting [12]), 0.406 ± 0.011; in the assay with E. coli TESEC Mtb Alr [3] (setting [13]), 0.344 ± 0.0099.

`CCCCCC[C@H]1C(=O)O[C@H](C)[C@H](NC(=O)c2cccc(NC=O)c2O)C(=O)O[C@@H](C)[C@@H]1OC(=O)CC(C)C` [Antimycin A]: the growth in assay [1] stood at 0.191 ± 0.0077; in the assay with E. coli TESEC Mtb Alr [2] (setting [5]), 0.203 ± 0.018; in the assay with E. coli TESEC Mtb Alr [2] (setting [6]) it was 0.234 ± 0.0026; in the assay on E. coli TESEC Mtb Alr [2] (setting [7]), 0.249 ± 0.022; with E. coli TESEC Mtb Alr [2] (setting [8]), 0.125 ± 0.0067; in the assay on E. coli TESEC Mtb Alr [2] (setting [9]), 0.159 ± 0.0018. For the same molecule, the growth was found to be 0.24 ± 0.017 in the assay on E. coli TESEC Mtb Asd (setting [10]), 0.316 ± 0.12 in the assay with E. coli TESEC Mtb Asd (setting [11]), 0.363 ± 0.0093 with E. coli TESEC Mtb Alr [3] (setting [12]) and 0.319 ± 0.02 with E. coli TESEC Mtb Alr [3] (setting [13]).

For the molecule `O=C1CC[C@@]2(O)[C@H]3Cc4ccc(O)c5c4[C@@]2(CCN3CC2CC2)[C@H]1O5` [Naltrexone hydrochloride dihydrate], the growth is 0.242 ± 0.0065 in assay [1]; 0.279 ± 0.022 with E. coli TESEC Mtb Alr [2] (setting [5]); 0.2685 ± 0.0019 in the assay with E. coli TESEC Mtb Alr [2] (setting [6]); 0.173 ± 0.023 with E. coli TESEC Mtb Alr [2] (setting [7]); 0.175 ± 0.0025 in the assay on E. coli TESEC Mtb Alr [2] (setting [8]); 0.139 ± 0.0097 in the assay on E. coli TESEC Mtb Alr [2] (setting [9]). Moreover, the growth amounted to 0.224 ± 0.013 with E. coli TESEC Mtb Asd (setting [10]); 0.443 ± 0.05 in the assay on E. coli TESEC Mtb Asd (setting [11]); 0.193 ± 0.0052 in the assay on E. coli TESEC Mtb DapB (setting [14]); 0.219 ± 0.048 in the assay with E. coli TESEC Mtb DapB (setting [15]); 0.4315 ± 0.0022 in the assay on E. coli TESEC Mtb Alr [3] (setting [12]); 0.335 ± 0.0091 in the assay on E. coli TESEC Mtb Alr [3] (setting [13]).

With `CN1[C@@H]2CC[C@H]1C[C@@H](OC(=O)C(CO)c1ccccc1)C2` (stereo not given in full) [Atropine sulfate monohydrate], the growth in assay [1] came to 0.234 ± 0.0026; in the assay with E. coli TESEC Mtb Alr [2] (setting [5]) it was 0.299 ± 0.0088; in the assay with E. coli TESEC Mtb Alr [2] (setting [6]), 0.25 ± 0.0043; in the assay on E. coli TESEC Mtb Alr [2] (setting [7]), 0.253 ± 0.012; in the assay on E. coli TESEC Mtb Alr [2] (setting [8]), 0.182 ± 0.0059; with E. coli TESEC Mtb Alr [2] (setting [9]), 0.149 ± 0.011. Also, the growth with E. coli TESEC Mtb Asd (setting [10]) was 0.339 ± 0.053; in the assay on E. coli TESEC Mtb Asd (setting [11]), 0.421 ± 0.081; with E. coli TESEC Mtb Alr [3] (setting [12]), 0.41 ± 0.019; in the assay on E. coli TESEC Mtb Alr [3] (setting [13]), 0.357 ± 0.014.

As for `O=c1[nH]c2ccccc2n1CCCN1CCC(n2c(=O)[nH]c3cc(Cl)ccc32)CC1` [Domperidone], the growth was 0.129 ± 0.0039 in assay [1]; 0.183 ± 0.0075 in the assay on E. coli TESEC Mtb Alr [2] (setting [5]); 0.214 ± 0.015 with E. coli TESEC Mtb Alr [2] (setting [6]); 0.149 ± 0.0082 in the assay with E. coli TESEC Mtb Alr [2] (setting [7]); 0.09803 ± 0.00075 with E. coli TESEC Mtb Alr [2] (setting [8]); 0.124 ± 0.0039 with E. coli TESEC Mtb Alr [2] (setting [9]). For the same molecule, the growth in the assay on E. coli TESEC Mtb Asd (setting [10]) is 0.1177 ± 0.0011; in the assay with E. coli TESEC Mtb Asd (setting [11]), 0.176 ± 0.018; with E. coli TESEC Mtb DapB (setting [14]), 0.137 ± 0.005; in the assay with E. coli TESEC Mtb DapB (setting [15]), 0.152 ± 0.0037; with E. coli TESEC Mtb Alr [3] (setting [12]) it was 0.41 ± 0.0087; with E. coli TESEC Mtb Alr [3] (setting [13]), 0.246 ± 0.0035.

Regarding `CNCC(O)c1ccc(O)cc1` (racemic) [(+,-)-Synephrine], the growth stood at 0.239 ± 0.0073 in assay [1]; 0.2963 ± 0.00035 in the assay on E. coli TESEC Mtb Alr [2] (setting [5]); 0.267 ± 0.01 with E. coli TESEC Mtb Alr [2] (setting [6]); 0.175 ± 0.012 in the assay with E. coli TESEC Mtb Alr [2] (setting [7]); 0.198 ± 0.012 with E. coli TESEC Mtb Alr [2] (setting [8]); 0.141 ± 0.0004 in the assay with E. coli TESEC Mtb Alr [2] (setting [9]). In addition, the growth in the assay with E. coli TESEC Mtb Asd (setting [10]) stood at 0.222 ± 0.018; in the assay with E. coli TESEC Mtb Asd (setting [11]) it was 0.322 ± 0.076; in the assay with E. coli TESEC Mtb Alr [3] (setting [12]), 0.4195 ± 0.0029; in the assay on E. coli TESEC Mtb Alr [3] (setting [13]), 0.325 ± 0.027.
